Reference: PubChem BioAssay AID2112 (National Center for Advancing Translational Sciences (NCATS), 2009)
The campaign covered roughly 240,000 compounds. About 15 (0.006%) were called active. The call rests on the fitted dose curve; in most records, active means well fitted inhibition curve with a large enough effect; inconclusive means small, poorly fitted or top-dose-only effect, or effect the other way, or another doubt; inactive means no such curve, though single readings can be large or run the other way. Only a sample is shown. Where a SMILES comes first, the peptide text is derived from it.

These molecules were tested against Lysosomal alpha-glucosidase (Homo sapiens) (UniProt P10253) (assay: qHTS Assay for Inhibitors and Activators of Human alpha-Glucosidase From Spleen Homogenate). Details: 4-MU-alpha-glucoside fluorescence; series mostly up to 79.9 µM; activity change, negative = inhibition: at the top concentration.
Text: NIH Chemical Genomics Center [NCGC] NIH Molecular Libraries Probe Production Centers Network [MLPCN] MLPCN Grant: R03 MH084841-01 Assay Submitter (PI): Wei Zheng NCGC Assay Overview: Alpha-glucosidase is responsible for the hydrolysis of terminal, non-reducing 1,4-linked alpha-D-glucose residues, which releases alpha-D-glucose. It is a lysosomal hydrolase that is required for the degradation of a small percentage (1-3%) of cellular glycogen in humans. Deficiency of this enzyme results in glycogen-storage disease type II (GSDII), also referred to as Pompe disease, an autosomal recessive disorder. Structurally normal glycogen is accumulated in the lysosomes and cytoplasm in affected patients, primarily in muscle tissues. Excessive glycogen storage within lysosomes may interrupt normal functioning of other organelles and leads to cellular injury. In turn, this leads to enlargement and dysfunction of the entire organ involved (eg: cardiomyopathy and muscle weakness). It has been reported that the improper folding and trafficking of alpha-glucosidase resulting from genetic mutations may account for a significant number of Pompe patients. […] We optimized this alpha-glucosidase assay in 1536-well plate format for identification of novel small molecule inhibitors or activators with structures other than the sugar analogs in order to develop new pharmacological chaperones. In particular, this assay is directed towards discovering compounds active in a more natural setting, tissue homogenate, that may have been missed by screens of the purified enzyme under more stringent conditions.
NCGC Assay Protocol Summary: This is a fluorogenic enzyme assay with 4-methylumbelliferyl-alpha-D-glucopyranoside as the substrate and human spleen homogenate containing alpha-glucosidase as the enzyme preparation. Upon hydrolysis of this fluorogenic substrate, the resulting product, 4-methylumbelliferone (which excites at 365 nm and emits at 440 nm) can be detected by a fluorescence plate reader. Data were normalized to the controls for basal activity (without enzyme) and 100% activity (with enzyme). The AC50 values were determined from concentration-response data modeled with the standard Hill equation. Assay buffer: 50 mM citric acid (titrated with potassium phosphate to pH 5.0), 0.01% Tween-20 (pH 5.0 is an optimal condition for this enzyme assay) 1536-well assay protocol for the alpha-glucosidase from human spleen homogenate: (1) Add 2 ul/well spleen homogenate (1 ug) (2) Add 23 nL compounds in DMSO solution. The final titration was 0.5 nM to 58 uM. (3) Add 2 ul of substrate (1 mM final) (4) Incubate at 37 C for 40 min (5) Add 2 ul stop solution (1M NaOH and 1M Glycine mixture, pH 10) (6) Detect the assay plate in a ViewLux plate reader (PerkinElmer) with Ex=365 nm and Em=440nm. Keywords: Alpha-glucosidase, Pompe Disease, pharmacological chaperone, chaperone therapy, high throughput screening, alpha-glucosidase inhibitor, MLSMR, MLSCN, NIH Roadmap, qHTS and NCGC
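Further: 0% = enzyme with vehicle and -100% = no enzyme basal signal.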

Activity change, negative = inhibition, inactive:
Cc1nc(-c2ccccc2)sc1-c1nc(-c2ccccc2)ncc1S(=O)(=O)c1ccccc1 -0.37%
CO[C@@]12[C@@H](COC(N)=O)C3=C(C(=O)C(C)=C(N)C3=O)N1C[C@@H]1N[C@@H]12 -0.0282%
Cc1ccc2nc(/C(C#N)=C\c3ccc(OC(=O)c4cccs4)cc3)[nH]c2c1 -2.6%
COc1c(O)c2c(=O)cc(OC)c3c4c(OC)cc(=O)c5c(O)c(OC)c6c(c(c1C[C@@](C)(O)[C@H]6C(C)=O)c23)c54 -8.94%
Clc1ccc(C[n+]2cc(-c3ccc(Cl)cc3)n3c2CCC3)cc1 -3.89%
COc1ccc(NC2=CC(=S)NC(C)(C)C2)cc1 0.55%
O=C(NCC1CC1)C1(C(F)(F)F)C/C(=C\CCO)CCCO1 (stereo not drawn) 3.72%
COc1cc2[nH]c(=O)n(Cc3ccc(C(=O)NC4CCN(Cc5ccccc5)CC4)cc3)c(=O)c2cc1OC -0.526%
COC(=O)C(CC(C)C)NS(=O)(=O)c1cc(Br)ccc1Br (stereo not drawn) 3.71%
C=C1CCN(Cc2ccc(OC)cc2)S(=O)(=O)c2ccccc21 -11.5%
CCOc1cc(C2C(C(=O)OC(C)C)=C(C)NC3=C2C(=O)CCC3)cc([N+](=O)[O-])c1O (stereo not drawn) 1.08%
Cc1ccccc1N/C(SCc1ccc(Cl)cc1)=C(/C#N)C(N)=O 3.19%
Cc1c(-c2ccccc2)n[nH]c1C(=O)N=Nc1c(O)[nH]c2ccccc12 -7.29%
Cc1cc(C)c(NC(=O)CN2C(=O)NC(Cc3ccccc3)C2=O)c(C)c1 (stereo not drawn) 1.21%
CC(=O)c1c(N2CCN(c3ccc(F)cc3)CC2)nc(=S)n(-c2ccccc2)c1C 6.73%
O=C(CP(=O)(c1ccccc1)c1ccccc1)N1CCOCC1 -1.35%
Cc1nn(CCOc2ccc(Br)cc2)c(C)c1[N+](=O)[O-] 5.99%
COc1cc(OC)c2c(C)cc(=O)oc2c1C(CCN1CCCCC1)c1ccc(N(C)C)cc1 (stereo not drawn) 2.28%
Cc1ccc(-c2nc(C)sc2CC(=O)OCC(=O)Nc2c(F)cccc2F)cc1 0.406%
CCCCCCCC[C@@H](O)/C=C/C=C/C=C\[C@@H](O)CCCC(=O)O 1.53%
COc1ccc(CN2CCC(=O)c3ccccc3S2(=O)=O)cc1 -5.9%
COc1ccc(C2CC(O)(c3ccccc3)Oc3cc(C)cc(C)c32)cc1 (stereo not drawn) -2.15%
COC(=O)[C@@]1(C)C=C[C@@H](Cc2ccccc2)N1C(C)=O -11.6%
O=C(C1CCN(c2nnc(-n3cccc3)s2)CC1)N1CCc2ccccc2C1 -3.74%
O=C(CSc1ccccn1)Nc1nc2c(ccc3ccccc32)s1 -2.23%
CC(C)C(NS(=O)(=O)c1ccc(-c2ccc(Br)cc2)cc1)C(=O)O (stereo not drawn) 9.33%
C[C@@H](O)[C@@H]1NC(=O)[C@H](CCCCN)NC(=O)[C@H](Cc2c[nH]c3ccccc23)NC(=O)[C@H](Cc2ccccc2)NC(=O)[C@H](Cc2ccccc2)NC(=O)[C@H](CC(N)=O)NC(=O)[C@H](CCCCN)NC(=O)[C@@H](NC(=O)[C@@H]2CCCN2)CSSC[C@@H](C(=O)N[C@@H](CCCCN)C(=O)O)NC(=O)[C@H](CO)NC(=O)[C@H](CO)NC(=O)[C@H](Cc2ccccc2)NC1=O (HELM PEPTIDE1{P.C.K.N.F.F.W.K.T.F.S.S.C.K}$PEPTIDE1,PEPTIDE1,2:R3-13:R3$$$V2.0) 6.58%
CSc1ccccc1N1CCN(CCCCCC(=O)NC2CCCc3ccccc32)CC1 (stereo not drawn) -1.62%
CC[C@H](C)[C@H](NC(=O)[C@H](Cc1ccc(O)cc1)NC(=O)[C@@H](NC(=O)[C@H](CCCN=C(N)N)NC(=O)[C@@H](N)CC(=O)O)C(C)C)C(=O)N[C@@H](Cc1cnc[nH]1)C(=O)N1CCC[C@H]1C(=O)N[C@@H](Cc1ccccc1)C(=O)O -2.98%
Cc1ccc2c(c1)C(c1ccccc1)N(C(=O)c1ccc(S(=O)(=O)N3CCOCC3)cc1)CC(=O)N2 (stereo not drawn) 3.75%
COC(=O)[C@@]1(Cc2ccccc2)[C@H]2c3cc(C(=O)N(C)C)n(CCSCCO)c3C[C@H]2CN1C(=O)c1ccccc1 0.272%
Cc1ccc(CNC(=O)C2(C(F)(F)F)C/C(=C\CCO)CCCO2)o1 (stereo not drawn) -3.58%
O=C(c1cc(C(F)(F)F)cc(C(F)(F)F)c1)N1CCC2(CCCN(c3ccccn3)C2)CC1 2.45%
CCCN1CCC(=O)N(C(CSc2ccc(OC)cc2)Cc2ccccc2)CC1 (stereo not drawn) -8.71%
CCCCNC(=S)N/N=C1\CCCCc2ccccc21 -7.3%
C=CCCN(C(Cc1ccccc1)C(=O)OC)S(=O)(=O)c1cc(Br)ccc1Br (stereo not drawn) 0.718%
Cc1ccccc1Nc1scc(-c2ccc(Br)cc2)[n+]1-c1ccccc1C -4.94%
Cc1nc(C(=O)N2CCCC(C(=O)c3ccc(Cl)cc3)C2)cs1 (stereo not drawn) 1.42%
CC1=CC(=C(C#N)c2nc3ccccc3s2)C=C(C)N1c1ccc(F)cc1F 1.11%
Cc1cc(C(=O)OCC(=O)Nc2nccs2)c2ccccc2n1 2.11%
O=C1NC(=Nc2ccc(Cl)cc2)SC1Cc1cccc(Cl)c1Cl (stereo not drawn) -5.67%
Cc1ccc(S(=O)(=O)N(CC(=O)Nc2cccc([N+](=O)[O-])c2)Cc2ccc(Cl)cc2)cc1 2.83%
COc1ccc(C2=Nc3cc(C)ccc3OC2)cc1 -4.38%
CCOC(=O)Cn1c(=O)sc2cccc(Cl)c21 -7.95%
CCN(CC)CCNC(=O)c1sc2ncn(CC(=O)Nc3ccc(C)c(Cl)c3)c(=O)c2c1C -3.52%
Cc1cccc2c1-c1sc(C(=O)NCCCN3CCc4ccccc4C3)cc1CO2 18.1%
O=C1/C(=C/c2coc3ccc(O)cc3c2=O)SC(=S)N1c1ccccc1 4.43%
CC[C@H](C)[C@H](NC(=O)[C@H](CCCNC(=N)N)NC(=O)[C@H](CCCNC(=N)N)NC(=O)[C@H](CC(C)C)NC(=O)[C@H](Cc1ccccc1)NC(=O)CNC(=O)CNC(=O)[C@@H](N)Cc1ccc(O)cc1)C(=O)N[C@@H](CCCNC(=N)N)C(=O)N1CCC[C@H]1C(=O)N[C@@H](CCCCN)C(=O)N[C@@H](CC(C)C)C(=O)N[C@@H](CCCCN)C(=O)N[C@@H](Cc1c[nH]c2ccccc12)C(=O)N[C@@H](CC(=O)O)C(=O)N[C@@H](CC(N)=O)C(=O)N[C@@H](CCC(N)=O)C(=O)O -9.54%
COc1ccc(-c2ccc(C3C4C=CCCC4(C)C(=O)N3Cc3ccccc3)c(F)c2)cc1OC (stereo not drawn) -2.95%
Cc1ccc(-n2c(SCC(=O)N3c4ccccc4Sc4ccccc43)nnc2-c2ccncc2)cc1 -8.44%
BrC1C(Br)C(Br)C(Br)C(Br)C1Br (stereo not drawn) 5.06%
CCCC(Cl)CCCC(Cl)CCC(Cl)CCC(Cl)CCC(Cl)CCCC(Cl)CCC (stereo not drawn) -7.48%
O=C(NC(CC(=O)N1CCN(c2ccccc2)CC1)c1ccccc1)c1ccccc1Cl (stereo not drawn) -4.71%
CC1(C)Cc2cccc(OCC(=O)N3CCN(c4ccc([N+](=O)[O-])cc4)CC3)c2O1 -6.17%
O=C1C2C(c3ccccc3)CC=CC2C(c2ccoc2)N1Cc1ccccc1 (stereo not drawn) -8.93%
COC(=O)CCc1ccccc1S(=O)(=O)N(CCC(=O)OC)Cc1ccccc1 3.68%
C=CCSC(CC)(CC)C(N)=O 0.0084%
C/C(=N\NC(=S)Nc1ccc(C)cc1)c1cc2ccccc2o1 10.6%
O=C(OCC(COC(=O)c1ccccc1)(COC(=O)c1ccccc1)COC(=O)c1ccccc1)c1ccccc1 -1.65%
Nc1nc2c(ncn2[C@@H]2O[C@H](COP(=O)(O)OP(=O)(O)OP(=O)(O)O)[C@@H](O)C2O)c(=O)[nH]1 (stereo partly drawn) 1.86%
C[C@H]1CCC[C@@]2(C)CCCC[C@]12O -4.13%
CCC(C(=O)Nc1ccc(C(C)C)cc1)c1ccccc1 (stereo not drawn) -5.23%
COc1ccc(C2/C=C\CN(C(=O)c3ccc(C)cc3)C(Cc3ccccc3)C(=O)N2Cc2ccc(F)cc2)cc1 (stereo not drawn) -1.47%
CC(C)CC(COCc1ccc(Cl)cc1)N1CCN(C(=O)c2ccc(C(F)(F)F)cc2)CCC1=O (stereo not drawn) -1.89%
COc1ccc(C(CCN2CCOCC2)c2c(OC)cc(OC)c3c2OC(=O)CC3c2ccc(OC)cc2)cc1 (stereo not drawn) -1.9%
Cc1ccc(Nc2nc(C)cc(C)c2C(N)=O)cc1 -2.03%
O=C(CN1C(=O)NC(Cc2ccccc2)(Cc2ccccc2)C1=O)NCC1CCCCC1 0.793%
C=C1CCN(C(CC(C)C)C(=O)NCc2cc(OC)c(OC)c(OC)c2)S(=O)(=O)c2ccccc21 (stereo not drawn) -1.04%
CCOC(=O)C(=CNNc1ccsc1C(=O)OC)C(=O)OCC 4.66%
CCCCN(CC)CCNC(=O)CCNC(=O)Cn1ccc2ccccc2c1=O -7.84%
O=C(CCCc1ccccc1)NCc1ccccc1 0.497%
COC(=O)c1c(C)[nH]c(C(=O)/C=C/c2ccc(Cl)cc2)c1C 2.56%
O=c1ccn([C@@H]2O[C@H](COP(=O)(O)OP(=O)(O)OP(=O)(O)O)[C@@H](O)[C@H]2O)c(=O)[nH]1 1.76%
COCOc1cc(OC)ccc1C(=O)/C=C/c1ccc([N+](=O)[O-])cc1 -9.06%
CC(C)CO -4.92%
CC(=O)Nc1ccc(S(=O)(=O)N2N=NC3C2C2CC4C3(CN(C(=O)OC(C)(C)C)S4(=O)=O)O2)cc1 (stereo not drawn) -4.01%
O=C(CCN1CCCCC1)N=Nc1c(O)[nH]c2ccccc12 1.76%
CC(=O)OCC(NC(=O)C(Cc1ccccc1)NC(=O)OC(C)(C)C)C1OC(n2ccc(=O)[nH]c2=O)C(OC(C)=O)C1OC(C)=O (stereo not drawn) 3.72%
COc1ccc(NC(=O)c2sc(N3CCOCC3)nc2-c2ccccc2)c(OC)c1 -8.66%
S=C(NNC(=S)NC1CC2CCC1C2)NC1CC2C=CC1C2 (stereo not drawn) 7.45%
O=S(O)S(=O)(=O)O -1.43%
COc1ccc(-c2ccc(OC)c(C3C4C=CCC(C)C4C(=O)N3Cc3ccccc3)c2)cc1C (stereo not drawn) -0.333%
COC(=O)c1ccc([C@@H](O)[C@H](C)C(=O)CC(=O)OC(C)(C)C)cc1 -10.4%
O=C(Cc1c[nH]c2ccccc12)N/N=C/c1cccc(F)c1 -8.44%
CCN(CC)CCNCc1ccc(OCc2ccc(Cl)nc2)c(OC)c1 -0.785%
N#CC1=C(N)Oc2[nH]c(=S)[nH]c(=O)c2C12C(=O)Nc1ccccc12 (stereo not drawn) -1.33%
C/C(=N\NC(=O)c1cc2c(s1)CCC(C)C2)c1cccnc1 (stereo not drawn) 0.124%
O=C(Nc1cccc(CCc2ccccn2)c1)c1ccc(Cl)cc1 3.21%
C=C1/C(=C\C=C2\CCCC3(C)C2CCC3C(C)/C=C/C(O)C2CC2)CC(O)CC1O (stereo not drawn) 4.41%
Clc1ccc(C2=CSC3=Nc4cccc5cccc(c45)N23)cc1 1.96%
CCOc1ccc(CN2CCN(Cc3ccc(C)o3)CC2CCO)cc1 (stereo not drawn) -3.3%
COc1ccc(NC(C(=O)Nc2cccc(C(C)=O)c2)c2ccccc2)cc1 (stereo not drawn) -8.55%
N#CCC(=O)N/N=C/c1ccc(SCC(=O)Nc2ccccc2)o1 -3.71%
O=C(O)c1ccc(/C=C2/SC(=S)N(c3cccc(C(F)(F)F)c3)C2=O)cc1 -6.48%
O=c1cc(-c2ccc(O)cc2)oc2c(-c3cc(-c4cc(=O)c5c(O)cc(O)cc5o4)ccc3O)c(O)ccc12 5.22%
COc1ccc([N+](=O)[O-])cc1NC(=O)C(C)OC(=O)C1c2ccccc2Oc2ccccc21 (stereo not drawn) -3.57%
Cc1cc(C)nc(NS(=O)(=O)c2ccc(N/C=C\C(=O)c3cccs3)cc2)n1 -0.279%
CC(=O)N1CC[n+]2c(-c3ccc([N+](=O)[O-])cc3)csc21 2.47%
